In this assay the target is ATP-dependent translocase ABCB1 (Homo sapiens) (UniProt P08183). The assay can be described thus: MDR1 (ABCB1) efflux transporter inhibition, cell-based (AID 377). The settings on record: MDR1-expressing cells, fluorescent substrate accumulation slope; stronger effect = higher value; concentration not given here.

Molecules are shown by their SMILES. Records with an inconclusive call do not appear. The source made the active and inactive calls. Rule as the data show it: active = fluorescence slope change above about 50%; inconclusive = mostly about 31% to 49%; inactive = weaker than that.

ATP-dependent translocase ABCB1 (Homo sapiens), sequence (P08183 whole entry, looked up): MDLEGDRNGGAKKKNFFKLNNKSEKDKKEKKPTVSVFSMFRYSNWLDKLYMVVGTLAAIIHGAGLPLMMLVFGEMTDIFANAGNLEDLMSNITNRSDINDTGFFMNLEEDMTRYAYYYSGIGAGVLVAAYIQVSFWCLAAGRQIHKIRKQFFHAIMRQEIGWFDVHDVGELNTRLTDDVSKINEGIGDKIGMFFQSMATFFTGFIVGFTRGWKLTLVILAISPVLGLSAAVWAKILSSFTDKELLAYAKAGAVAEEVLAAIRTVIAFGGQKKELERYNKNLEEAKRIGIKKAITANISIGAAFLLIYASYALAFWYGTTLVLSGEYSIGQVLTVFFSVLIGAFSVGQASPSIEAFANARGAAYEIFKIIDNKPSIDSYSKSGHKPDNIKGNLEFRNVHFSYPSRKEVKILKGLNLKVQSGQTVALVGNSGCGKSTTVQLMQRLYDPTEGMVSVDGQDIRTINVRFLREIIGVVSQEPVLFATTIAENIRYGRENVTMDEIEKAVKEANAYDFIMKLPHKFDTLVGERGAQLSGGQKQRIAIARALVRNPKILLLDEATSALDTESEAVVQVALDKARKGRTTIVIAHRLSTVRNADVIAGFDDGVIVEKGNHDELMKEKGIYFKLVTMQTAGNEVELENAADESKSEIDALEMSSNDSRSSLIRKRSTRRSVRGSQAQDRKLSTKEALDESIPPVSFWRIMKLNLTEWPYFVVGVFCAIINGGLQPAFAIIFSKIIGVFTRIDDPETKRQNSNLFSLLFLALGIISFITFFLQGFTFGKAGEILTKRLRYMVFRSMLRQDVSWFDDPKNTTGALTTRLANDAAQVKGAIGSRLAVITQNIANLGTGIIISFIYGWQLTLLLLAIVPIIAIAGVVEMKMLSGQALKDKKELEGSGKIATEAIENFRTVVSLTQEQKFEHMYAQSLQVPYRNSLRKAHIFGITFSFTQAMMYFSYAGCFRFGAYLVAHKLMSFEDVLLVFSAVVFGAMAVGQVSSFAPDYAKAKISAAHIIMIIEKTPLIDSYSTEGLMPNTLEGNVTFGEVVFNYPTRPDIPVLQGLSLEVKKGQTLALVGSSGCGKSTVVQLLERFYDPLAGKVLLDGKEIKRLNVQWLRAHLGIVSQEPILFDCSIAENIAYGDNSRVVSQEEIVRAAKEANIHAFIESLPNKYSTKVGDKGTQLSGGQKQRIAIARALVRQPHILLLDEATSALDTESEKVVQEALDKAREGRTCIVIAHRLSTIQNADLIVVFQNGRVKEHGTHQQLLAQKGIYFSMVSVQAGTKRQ

With `CO[C@H]1/C=C/O[C@@]2(C)Oc3c(C)c(O)c4c(O)c(c(/C=N/N5CCN(C)CC5)c(O)c4c3C2=O)NC(=O)/C(C)=C\C=C\[C@H](C)[C@H](O)[C@@H](C)[C@@H](O)[C@@H](C)[C@H](OC(C)=O)[C@@H]1C`, the fluorescence slope change was 69.2% (active).
